# Measurements as given in PubChem BioAssay (EPA / NIEHS).
# Results filed as inconclusive are left out. Calls of active or inactive are those of the source. Rule for the calls: active = hit-call score of the fitted dose curve at least 0.9, where 1 is the maximum; inconclusive = response in the unintended direction; inactive = score below 0.9.
# How the values were obtained:
# [1] = biological target: rat CYP2C12, Cyp2c12 (gene 25011) (UniProt P11510); assay: NVS_ADME_rCYP2C12: NovaScreen (NVS) CYP450-related Enzyme Activity (ADME) Assay for rat CYP2C12 (AID 2283119)
# rat CYP2C12, Cyp2c12 (gene 25011), sequence (P11510 whole entry, looked up): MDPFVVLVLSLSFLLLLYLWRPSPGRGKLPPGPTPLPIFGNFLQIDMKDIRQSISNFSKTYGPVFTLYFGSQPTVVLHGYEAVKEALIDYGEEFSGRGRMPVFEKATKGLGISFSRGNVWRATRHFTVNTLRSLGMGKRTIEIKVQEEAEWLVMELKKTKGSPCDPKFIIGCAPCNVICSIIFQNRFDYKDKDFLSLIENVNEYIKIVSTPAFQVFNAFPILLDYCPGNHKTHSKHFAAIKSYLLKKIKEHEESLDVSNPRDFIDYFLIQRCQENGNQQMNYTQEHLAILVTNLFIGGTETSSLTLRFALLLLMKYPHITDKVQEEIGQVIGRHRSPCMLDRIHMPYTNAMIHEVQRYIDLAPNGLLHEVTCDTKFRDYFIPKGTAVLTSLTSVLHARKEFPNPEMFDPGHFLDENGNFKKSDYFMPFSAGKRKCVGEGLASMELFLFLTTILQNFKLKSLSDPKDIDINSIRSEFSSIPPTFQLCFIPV
# In short: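 Cell-free recombinant rat CYP2C12 activity read by fluorescence 0.5 h after dosing; loss of signal versus acetonitrile control. Primary screen in duplicate at 10 uM; actives then run in concentration-response format.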
# [2] = biological target: human Acetylcholinesterase (AChE), ACHE (gene 43) (UniProt P22303); assay: NVS_ENZ_hAChE: NovaScreen (NVS) Enzymatic Assay for human Acetylcholinesterase (AChE) (AID 2283129)
# human Acetylcholinesterase (AChE), ACHE (gene 43), sequence (P22303 whole entry, looked up): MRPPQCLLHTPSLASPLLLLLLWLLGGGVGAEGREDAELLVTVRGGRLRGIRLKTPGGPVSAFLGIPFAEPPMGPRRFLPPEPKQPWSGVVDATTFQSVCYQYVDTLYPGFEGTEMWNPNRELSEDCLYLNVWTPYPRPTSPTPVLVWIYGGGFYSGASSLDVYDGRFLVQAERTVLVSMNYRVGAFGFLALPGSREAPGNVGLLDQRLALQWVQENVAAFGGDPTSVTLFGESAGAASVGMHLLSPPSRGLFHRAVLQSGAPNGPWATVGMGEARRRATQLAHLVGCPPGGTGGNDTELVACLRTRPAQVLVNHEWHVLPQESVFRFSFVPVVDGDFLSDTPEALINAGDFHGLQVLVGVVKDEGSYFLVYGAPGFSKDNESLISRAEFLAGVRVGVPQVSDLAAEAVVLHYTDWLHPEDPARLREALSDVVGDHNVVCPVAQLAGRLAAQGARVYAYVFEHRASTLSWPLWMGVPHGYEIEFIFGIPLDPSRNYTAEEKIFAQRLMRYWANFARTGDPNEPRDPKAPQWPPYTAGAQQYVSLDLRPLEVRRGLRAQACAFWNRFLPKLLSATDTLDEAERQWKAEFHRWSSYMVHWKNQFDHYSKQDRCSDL
# In short: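 Cell-free colorimetric enzyme-activity assay; compounds read 0.33 hour after dosing, loss of signal vs DMSO baseline. Primary screen in duplicate at 25 uM single concentration, with active compounds retested in concentration series.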
# [3] = biological target: human Caspase 2 (CASP2), CASP2 (gene 835) (UniProt P42575); assay: NVS_ENZ_hCASP2: NovaScreen (NVS) Enzymatic Assay for human Caspase 2 (CASP2) (AID 2283135)
# human Caspase 2 (CASP2), CASP2 (gene 835), sequence (P42575 whole entry, looked up): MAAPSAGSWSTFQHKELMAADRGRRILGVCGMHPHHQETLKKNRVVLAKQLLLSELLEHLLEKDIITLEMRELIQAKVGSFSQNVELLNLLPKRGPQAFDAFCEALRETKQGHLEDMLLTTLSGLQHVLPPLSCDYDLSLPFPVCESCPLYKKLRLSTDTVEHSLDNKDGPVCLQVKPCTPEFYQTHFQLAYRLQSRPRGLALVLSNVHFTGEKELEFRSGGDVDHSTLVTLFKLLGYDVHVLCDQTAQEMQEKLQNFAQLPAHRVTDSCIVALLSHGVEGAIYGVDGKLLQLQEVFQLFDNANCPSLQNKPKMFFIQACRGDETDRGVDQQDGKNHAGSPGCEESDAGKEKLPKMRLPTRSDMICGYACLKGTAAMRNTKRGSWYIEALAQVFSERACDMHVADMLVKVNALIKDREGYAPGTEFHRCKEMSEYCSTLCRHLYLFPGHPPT
# In short: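 E. coli-expressed enzyme in a cell-free protease assay, fluorescence read 1 h after dosing. Compounds at 25 uM in duplicate, with concentration-response up to 50 uM for hits; loss of signal against DMSO baseline.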
# [4] = biological target: human Aurora Kinase A - serine/threonine-protein Kinase 6 (AurA), AURKA (gene 6790) (UniProt O14965); assay: NVS_ENZ_hAurA: NovaScreen (NVS) Enzymatic Assay for human Aurora Kinase A - serine/threonine-protein Kinase 6 (AurA) (AID 2283142)
# In short: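 Cell-free enzymatic assay with human Aurora A, 1 hour after dosing. Fluorescent substrate turnover detected after electrophoretic mobility shift separation of substrate and product. Screened at 25 uM, actives retested in concentration-response up to 50 uM.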
# [5] = biological target: human IkappaB Kinase alpha (IKKa), CHUK (gene 1147) (UniProt O15111); assay: NVS_ENZ_hIKKa: NovaScreen (NVS) Enzymatic Assay for human IkappaB Kinase alpha (IKKa) (AID 2283167)
# human IkappaB Kinase alpha (IKKa), CHUK (gene 1147), sequence (O15111 whole entry, looked up): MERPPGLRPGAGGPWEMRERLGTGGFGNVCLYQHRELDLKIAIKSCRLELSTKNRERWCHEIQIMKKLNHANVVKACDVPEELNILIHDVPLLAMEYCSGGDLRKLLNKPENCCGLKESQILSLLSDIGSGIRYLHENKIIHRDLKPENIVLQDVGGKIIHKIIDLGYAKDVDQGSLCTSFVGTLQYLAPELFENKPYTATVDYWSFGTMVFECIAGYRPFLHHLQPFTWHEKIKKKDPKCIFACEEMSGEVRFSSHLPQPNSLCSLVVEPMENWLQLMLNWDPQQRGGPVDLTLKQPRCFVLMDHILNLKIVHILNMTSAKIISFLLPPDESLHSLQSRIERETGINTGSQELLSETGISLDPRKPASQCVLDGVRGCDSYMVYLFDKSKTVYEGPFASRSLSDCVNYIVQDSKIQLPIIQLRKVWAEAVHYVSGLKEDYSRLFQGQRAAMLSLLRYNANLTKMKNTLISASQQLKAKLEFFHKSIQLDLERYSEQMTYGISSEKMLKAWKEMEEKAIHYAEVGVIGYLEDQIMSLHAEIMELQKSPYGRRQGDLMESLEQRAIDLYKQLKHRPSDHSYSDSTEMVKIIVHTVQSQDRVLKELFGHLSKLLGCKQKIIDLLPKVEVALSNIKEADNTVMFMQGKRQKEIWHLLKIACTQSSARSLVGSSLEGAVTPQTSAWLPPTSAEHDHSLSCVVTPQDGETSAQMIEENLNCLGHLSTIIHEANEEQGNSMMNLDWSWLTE
# In short: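 Cell-free recombinant human IKKa with fluorescent substrate, product separated by electrophoretic mobility shift; read 1 hour after dosing. Primary screen duplicate at 25 uM, actives then concentration-response up to 50 uM; loss of signal relative to DMSO.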
# [6] = biological target: human p21 Activated Kinase 4 (PAK4), PAK4 (gene 10298) (UniProt O96013); assay: NVS_ENZ_hPAK4: NovaScreen (NVS) Enzymatic Assay for human p21 Activated Kinase 4 (PAK4) (AID 2283189)
# human p21 Activated Kinase 4 (PAK4), PAK4 (gene 10298), sequence (O96013 whole entry, looked up): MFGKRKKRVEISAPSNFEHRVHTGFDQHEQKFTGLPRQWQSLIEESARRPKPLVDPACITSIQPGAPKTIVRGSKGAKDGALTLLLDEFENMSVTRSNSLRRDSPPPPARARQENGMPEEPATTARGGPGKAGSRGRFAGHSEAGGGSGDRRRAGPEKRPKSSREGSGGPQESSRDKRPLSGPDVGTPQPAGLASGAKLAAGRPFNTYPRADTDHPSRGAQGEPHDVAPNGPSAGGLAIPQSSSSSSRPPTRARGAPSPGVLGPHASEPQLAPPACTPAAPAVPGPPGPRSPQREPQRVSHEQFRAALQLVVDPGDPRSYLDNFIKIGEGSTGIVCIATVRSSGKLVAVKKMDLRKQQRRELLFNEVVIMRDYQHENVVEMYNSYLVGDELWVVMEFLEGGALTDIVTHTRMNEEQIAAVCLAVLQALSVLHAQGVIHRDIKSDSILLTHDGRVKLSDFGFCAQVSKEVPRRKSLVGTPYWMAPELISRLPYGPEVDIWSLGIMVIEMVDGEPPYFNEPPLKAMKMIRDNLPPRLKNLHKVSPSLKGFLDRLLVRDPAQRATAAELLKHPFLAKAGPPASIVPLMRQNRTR
# In short: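 Cell-free recombinant human PAK4 activity assay; fluorescent substrate and product separated by electrophoretic mobility shift, read 1 h after dosing. Initially tested in duplicate at 25 uM, relative to DMSO baseline.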
# [7] = biological target: human Phosphatase and Tensin Homolog (PTEN), PTEN (gene 5728) (UniProt P60484); assay: NVS_ENZ_hPTEN: NovaScreen (NVS) Enzymatic Assay for human Phosphatase and Tensin Homolog (PTEN) (AID 2283203)
# In short: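 Cell-free recombinant human PTEN with fluorescent substrate; product separated by electrophoretic mobility shift and read by fluorescence 1 h after dosing. Primary screen in duplicate at 25 uM, actives followed in concentration series versus DMSO.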
# [8] = biological target: human Protein Tyrosine Phosphatase Non-receptor Type 2 (PTPN2), PTPN2 (gene 5771) (UniProt P17706); assay: NVS_ENZ_hPTPN2: NovaScreen (NVS) Enzymatic Assay for human Protein Tyrosine Phosphatase Non-receptor Type 2 (PTPN2) (AID 2283207)
# In short: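 Cell-free recombinant enzyme with fluorescent substrate, product separated by electrophoretic mobility shift; read 1 h after dosing. Primary screen single concentration (25 uM) in duplicate; actives followed in concentration series; loss of signal versus DMSO.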
# [9] = biological target: rat Acetylcholinesterase (AChE), Ache (gene 83817) (UniProt P37136); assay: NVS_ENZ_rAChE: NovaScreen (NVS) Enzymatic Assay for rat Acetylcholinesterase (AChE) (AID 2283233)
# rat Acetylcholinesterase (AChE), Ache (gene 83817), sequence (P37136 whole entry, looked up): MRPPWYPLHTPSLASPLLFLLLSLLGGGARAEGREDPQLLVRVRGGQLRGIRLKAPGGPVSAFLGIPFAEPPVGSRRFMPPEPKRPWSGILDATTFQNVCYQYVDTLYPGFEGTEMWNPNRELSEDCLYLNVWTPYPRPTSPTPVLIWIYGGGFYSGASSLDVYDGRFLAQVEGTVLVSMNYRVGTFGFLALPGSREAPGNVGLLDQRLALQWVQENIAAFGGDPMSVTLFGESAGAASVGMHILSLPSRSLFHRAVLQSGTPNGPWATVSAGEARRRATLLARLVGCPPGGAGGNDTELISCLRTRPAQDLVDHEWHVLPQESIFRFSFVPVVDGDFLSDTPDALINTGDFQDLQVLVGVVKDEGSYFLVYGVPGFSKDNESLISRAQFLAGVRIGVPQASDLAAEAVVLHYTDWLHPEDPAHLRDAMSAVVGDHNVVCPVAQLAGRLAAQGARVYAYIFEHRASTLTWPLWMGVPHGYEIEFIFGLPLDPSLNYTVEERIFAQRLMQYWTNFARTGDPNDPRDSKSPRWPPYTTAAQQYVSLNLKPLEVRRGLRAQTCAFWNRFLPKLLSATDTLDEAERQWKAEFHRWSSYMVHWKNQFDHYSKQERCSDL
# In short: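 Rat brain membrane acetylcholinesterase activity measured colorimetrically 0.33 h after compound addition, loss of signal relative to DMSO. Primary screen in duplicate at 25 uM; actives re-run as concentration-response with 50 uM top concentration.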
# [10] = biological target: rat Monoamine Oxidase, MAO-B, Peripheral (MAOBP), Maob (gene 25750) (UniProt P19643); assay: NVS_ENZ_rMAOBP: NovaScreen (NVS) Enzymatic Assay for rat Monoamine Oxidase, MAO-B, Peripheral (MAOBP) (AID 2283242)
# rat Monoamine Oxidase, MAO-B, Peripheral (MAOBP), Maob (gene 25750), sequence (P19643 whole entry, looked up): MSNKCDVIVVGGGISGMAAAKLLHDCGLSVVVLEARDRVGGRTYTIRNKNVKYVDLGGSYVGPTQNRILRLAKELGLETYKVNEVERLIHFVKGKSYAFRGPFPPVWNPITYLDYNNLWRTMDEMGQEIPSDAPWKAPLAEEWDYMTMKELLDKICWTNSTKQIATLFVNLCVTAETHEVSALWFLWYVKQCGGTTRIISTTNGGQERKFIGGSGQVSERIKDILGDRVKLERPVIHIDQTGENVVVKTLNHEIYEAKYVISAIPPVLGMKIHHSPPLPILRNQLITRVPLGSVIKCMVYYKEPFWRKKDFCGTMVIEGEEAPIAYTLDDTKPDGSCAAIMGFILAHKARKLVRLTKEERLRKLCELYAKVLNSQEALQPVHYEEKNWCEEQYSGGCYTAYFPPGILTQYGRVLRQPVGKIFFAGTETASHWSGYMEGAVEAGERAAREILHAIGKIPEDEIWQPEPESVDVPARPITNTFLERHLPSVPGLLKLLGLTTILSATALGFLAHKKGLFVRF
# [11] = biological target: rat Corticotropin Releasing Factor Receptor (CRF), Crhr1 (gene 58959) (UniProt P35353); assay: NVS_GPCR_rCRF: NovaScreen (NVS) G Protein-Coupled Receptor Assay for rat Corticotropin Releasing Factor Receptor (CRF) (AID 2283300)
# In short: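 Rat cortical membranes used as receptor source in a radioligand competitive displacement binding assay; scintillation read 2 h after dosing. Primary screen run in duplicate at 25 uM; loss of signal versus DMSO baseline indicates binding.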
# [12] = biological target: human Neonicotinoid receptor (NNR), CHRNA2 (gene 1135) (UniProt Q15822); assay: NVS_LGIC_hNNR_NBungSens: NovaScreen (NVS) Ligand-Gated Ion Channel Assay for human Neonicotinoid receptor (NNR) (AID 2283313)
# In short: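 Radioligand displacement on human neuroblastoma membranes, 2 h, filter-based scintillation counting. Primary screen in duplicate at 25 uM; chemicals passing threshold (e.g. 30% inhibition) run singleton concentration-response to 50 uM; loss of binding fitted versus DMSO.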
# [13] = biological target: human Caspase 10 (CASP10), CASP10 (gene 843) (UniProt Q92851); assay: NVS_ENZ_hCASP10: NovaScreen (NVS) Enzymatic Assay for human Caspase 10 (CASP10) (AID 2283133)
# In short: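 Recombinant human caspase-10 from E. coli, cell-free fluorogenic substrate assay read 1 h after dosing. Primary duplicate screen at 25 uM; hits (e.g. ≥30% inhibition) run singly in concentration-response up to 50 uM, normalised to DMSO.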
# [14] = tested on: rat Monoamine Oxidase, MAO-A, Central (MAOAC), gene 29253; assay: NVS_ENZ_rMAOAC: NovaScreen (NVS) Enzymatic Assay for rat Monoamine Oxidase, MAO-A, Central (MAOAC) (AID 2283243);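 note: potency refers to inhibition seen as signal drop below DMSO baseline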
# In short: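 Rat brain tissue extract served as the cell-free enzyme source; activity was measured by radiometric scintillation counting 1.5 hours after compound addition. Loss of signal relative to DMSO baseline indicated inhibition; primary screen at 25 uM in duplicate.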
# [15] = biological target: rat Neurotensin Receptor (NTS), Ntsr1 (gene 366274) (UniProt P20789); assay: NVS_GPCR_rNTS: NovaScreen (NVS) G Protein-Coupled Receptor Assay for rat Neurotensin Receptor (NTS) (AID 2283308)
# In short: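 Rat forebrain membranes; radioligand binding with competitive displacement, read by filter-based scintillation counting 1 h after dosing. Primary screen in duplicate at 25 uM; actives (e.g., 30% inhibition) rerun in concentration-response up to 50 uM, loss-of-signal versus DMSO.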
# [16] = biological target: rat Oxytocin Receptor (OXT), Oxtr (gene 25342) (UniProt P70536); assay: NVS_GPCR_rOXT: NovaScreen (NVS) G Protein-Coupled Receptor Assay for rat Oxytocin Receptor (OXT) (AID 2283330)
# In short: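 Radioligand displacement on rat uterine membranes, 1 h incubation, filter-based scintillation counting. Chemicals were screened in duplicate at 25 uM, and those passing threshold were retested in concentration-response up to 50 uM. Loss of binding was fitted versus DMSO.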
# [17] = biological target: Norway rat Vesicular Monoamine Transporter (VMAT2), neurotransmitter transporter, Slc18a2 (gene 25549) (UniProt Q01827); assay: NVS_TR_rVMAT2: NovaScreen (NVS) Transporter Assay for Norway rat Vesicular Monoamine Transporter (VMAT2), neurotransmitter transporter (AID 2283376);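 note: actives lower the bound radioligand signal below the DMSO level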
# In short: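 Radioligand displacement binding on rat forebrain tissue preparation, filter-based scintillation read-out 1 hour after dosing. Primary screen in duplicate at 25 uM, then concentration series for actives; loss of signal versus DMSO.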
# rat CYP2B1, gene 24300 = assay: NVS_ADME_rCYP2B1: NovaScreen (NVS) CYP450-related Enzyme Activity (ADME) Assay for rat CYP2B1 (AID 2283117)
# In short: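 Recombinant rat CYP2B1 with fluorogenic substrate, read at 0.75 h. Primary screen in duplicate at 10 uM; compounds meeting threshold (e.g., 30% inhibition) re-run in concentration-response up to 20 uM. Fitted against acetonitrile control.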
# [18] = biological target: rat CYP2D1, Cyp2d1 (gene 266684) (UniProt P10633); assay: NVS_ADME_rCYP2D1: NovaScreen (NVS) CYP450-related Enzyme Activity (ADME) Assay for rat CYP2D1 (AID 2283122)
# In short: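 Cell-free fluorescence enzyme-activity assay on extracted rat CYP2D1 protein, read 0.75 h after dosing. Primary screen in duplicate at 10 uM; qualifying chemicals then run in concentration-response to 20 uM max, loss-of-signal versus acetonitrile baseline.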
# [19] = biological target: human Raf-1 Proto-Oncogene, serine/threonine Kinase (RAF1), RAF1 (gene 5894) (UniProt P04049); assay: NVS_ENZ_hRAF1: NovaScreen (NVS) Enzymatic Assay for human Raf-1 Proto-Oncogene, serine/threonine Kinase (RAF1) (AID 2283216)
# human Raf-1 Proto-Oncogene, serine/threonine Kinase (RAF1), RAF1 (gene 5894), sequence (P04049 whole entry, looked up): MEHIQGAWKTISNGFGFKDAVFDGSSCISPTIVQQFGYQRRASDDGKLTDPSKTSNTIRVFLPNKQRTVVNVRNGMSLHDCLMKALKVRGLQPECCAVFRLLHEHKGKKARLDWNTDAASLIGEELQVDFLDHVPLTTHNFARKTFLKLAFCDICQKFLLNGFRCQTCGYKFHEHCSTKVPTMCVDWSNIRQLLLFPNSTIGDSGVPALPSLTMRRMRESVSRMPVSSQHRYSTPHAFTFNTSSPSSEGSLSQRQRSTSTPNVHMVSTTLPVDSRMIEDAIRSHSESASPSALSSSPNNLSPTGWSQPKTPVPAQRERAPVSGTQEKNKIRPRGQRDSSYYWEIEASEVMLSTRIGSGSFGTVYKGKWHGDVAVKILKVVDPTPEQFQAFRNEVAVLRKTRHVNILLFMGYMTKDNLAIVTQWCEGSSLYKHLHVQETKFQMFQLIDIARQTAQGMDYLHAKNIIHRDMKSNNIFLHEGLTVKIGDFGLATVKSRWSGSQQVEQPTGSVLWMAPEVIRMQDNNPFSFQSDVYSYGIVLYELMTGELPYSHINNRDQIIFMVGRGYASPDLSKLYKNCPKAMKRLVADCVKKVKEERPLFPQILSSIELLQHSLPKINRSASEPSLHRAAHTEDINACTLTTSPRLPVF
# In short: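 Cell-free recombinant kinase with specific fluorescent substrate, product separated by electrophoretic mobility shift; read 1 h after dosing. Primary screen at 25 uM in duplicate; hits then run in concentration-response up to 50 uM, fitted as loss of signal versus DMSO.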
# [20] = read-out: xenobiotic metabolism (CYP2C9), CYP2C9 (gene 1559); assay: CLD_CYP2C9_6hr: CellzDirect (CLD) Gene Expression Assay for xenobiotic metabolism (CYP2C9) at 6 hours (AID 2283664)
# In short: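 Primary human hepatocytes dosed daily with test chemicals at multiple concentrations; harvested at 6 h. CYP2C9 mRNA induction measured by qNPA chemiluminescence. Gain of signal fitted against 0.2% DMSO vehicle; cytotoxicity annotated from phase-contrast morphology.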
smiles,measurement,setting,value
S=C([S-])NCCNC(=S)[S-].[Mn+2],outcome,[1],inactive
same,outcome,[2],inactive
same,outcome,[3],inactive
same,AC50,[4],1.79 µM (active)
same,AC50,[5],30.1 µM (active)
same,AC50,[6],5.91 µM (active)
same,AC50,[7],0.933 µM (active)
same,AC50,[8],0.295 µM (active)
same,outcome,[9],inactive
same,outcome,[10],inactive
same,AC50,[11],12.5 µM (active)
same,outcome,[12],inactive
CN(C)c1ccc(C(=C2C=CC(=[N+](C)C)C=C2)c2ccc(N(C)C)cc2)cc1,AC50,[2],6.48 µM (active)
same,outcome,[13],inactive
same,AC50,[3],18.2 µM (active)
same,AC50,[9],17.1 µM (active)
same,AC50,[10],25 µM (active)
same,AC50,[14],25 µM (active)
same,AC50,[15],6.82 µM (active)
same,AC50,[16],20.9 µM (active)
same,AC50,[17],1.89 µM (active)
c1ccc2c(c1)Cc1ccccc1-2,outcome,[2],inactive
same,outcome,[3],inactive
BrC1CCC(Br)C(Br)CCC(Br)C(Br)CCC1Br (centres undefined),outcome,"rat CYP2B1, gene 24300",inactive
CC(C)(C)[C@@H](O)[C@@H](Cc1ccc(Cl)cc1)n1cncn1,AC50,"rat CYP2B1, gene 24300",1.35 µM (active)
same,AC50,[1],5.82 µM (active)
same,AC50,[18],5.84 µM (active)
same,outcome,[19],inactive
same,outcome,[20],inactive
